Cycloheximide cs = Cycloheximide Counterscreen for Small Molecule Inhibitors of Shiga Toxin; cell reporter, cycloheximide protein synthesis inhibition counterscreen; 12% of 300,000 active; max response, %; in the data active = max response mostly above about 13%, no sharp cut-off; inactive = mostly below about 14%; also: read at 38.3 µM for the half of the compounds with a filed dose; 0% is about no effect
Shiga inhibitor = A qHTS for Small Molecule Inhibitors of Shiga Toxin; Vero cells, Shiga toxin protein synthesis inhibition reporter; inhibition, % at 38.7 µM; 9.2% of 290,000 active; in the data active = inhibition mostly above about 28%, no sharp cut-off; inactive = mostly below about 43%; also: 0% is about no effect
Pf growth 96h = Primary qHTS for delayed death inhibitors of the malarial parasite plastid, 96 hour incubation. Potency, µM (doses to about 28.7 µM), for the others: at the top dose activity change, negative = inhibition, hits mostly inhibitors. 6.9% of 320,000 active. AID 504834, 2011. P. falciparum luciferase reporter growth, 96 h; also: potency is read from the fitted curve at half-maximal effect; % is scaled to controls: 0 for no effect and ±100 for the full control effect
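P. falciparum expressing integrated firefly luciferase grown in erythrocytes (2% hematocrit, 0.05% parasitemia final) with compounds for 96 hours at 37 C, 5% CO2. Growth inhibition read as loss of luminescence after adding luciferase detection reagent.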
Pf growth 48h = Primary qHTS for delayed death inhibitors of the malarial parasite plastid, 48 hour incubation; P. falciparum luciferase growth in erythrocytes, 48 h; Potency, µM (doses to about 28.7 µM), for the others: at the top dose activity change, negative = inhibition, most hits filed as inhibitors; 5.9% of 310,000 active; also: potency is read from the fitted curve at half-maximal effect; % is scaled to controls: 0 for no effect and ±100 for the full control effect
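Here the parasites carry a stable luciferase gene and grow inside erythrocytes in Albumax-based RPMI medium with compound for one erythrocytic cycle. Activity is scored as loss of luminescent signal.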
Giardia FBPA inh = qHTS Assay for Inhibitors of Fructose-1,6-bisphosphate Aldolase from Giardia Lamblia. A8B2U2. purified Giardia FBPA. Potency, µM (top dose mostly 59.6 µM), for inactives: top-dose activity, negative = inhibition, usual class: inhibitors. 0.71% of 290,000 active. AID 2451, 2010; also: potency is read from the fitted curve at half-maximal effect; % is scaled to controls: 0 for no effect and ±100 for the full control effect; nearly all actives have a fitted effect of over 55% in size
Target sequence (A8B2U2 whole entry, looked up): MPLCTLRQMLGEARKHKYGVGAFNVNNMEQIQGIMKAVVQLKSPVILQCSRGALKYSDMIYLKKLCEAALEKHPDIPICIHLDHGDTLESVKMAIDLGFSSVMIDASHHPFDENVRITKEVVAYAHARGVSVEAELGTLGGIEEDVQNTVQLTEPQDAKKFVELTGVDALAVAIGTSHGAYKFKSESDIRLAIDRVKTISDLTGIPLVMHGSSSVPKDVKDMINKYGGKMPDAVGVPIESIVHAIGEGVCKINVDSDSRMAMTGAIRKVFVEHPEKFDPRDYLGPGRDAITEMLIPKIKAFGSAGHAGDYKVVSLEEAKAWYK
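40 nM FBPA preincubated 10 min at RT with compound (up to 57.5 uM final), then substrate plus GAPDH/TPI/NAD/arsenate coupling and diaphorase/resazurin added. Fluorescence read after 20 min at RT, 525/598 nm.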
NS1 function inh = qHTS Assay for Inhibitors of Influenza NS1 Protein Function | Potency, µM (highest dose often 46.1 µM), for inactives: at the top dose activity, positive = more growth | 0.4% of 270,000 active | AID 2326, 2010; calls by dose curve; also: potency is read from the fitted curve at half-maximal effect; actives are rising curves; nearly all actives have a fitted effect of over 50% in size
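Recovery from NS1-induced slow growth read by OD600 in budding yeast switched to galactose assay medium (pH 6.0, -URA) at 1:100 dilution. Compound 23 nl per well; the matching strain lacking NS1 serves as control.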
The depositor's hits bear a star; u = inconclusive; x = no result shown; [ ] = remark or other dose. Compounds with a hit are over-represented: about 21% of the library has one in this group of screens. Unless noted, calls follow the shape of the dose curve; as a rule, active = well fitted curve in the direction sought with a large enough effect; inconclusive = small, poorly fitted or top-dose-only effect, or another doubt; inactive = no such curve, though single readings can be large; an effect the other way counts as inactive or inconclusive.

SMILES	Cycloheximide cs	Shiga inhibitor	Pf growth 96h	Pf growth 48h	Giardia FBPA inh	NS1 function inh
CN(C(=O)COC(=O)CSc1ccc(C(N)=O)cc1[N+](=O)[O-])C1CCS(=O)(=O)C1 (centres undefined)	x	x	-15%	0%	x	x
Cc1ccc(CS(=O)Cc2ccc(C(=O)NCc3ccccc3Br)o2)cc1 (centres undefined)	-2	1	u	-18%	-7%	8%
CSc1nc(C)cc(Oc2ccc(=O)[nH]n2)n1	4	-11	-20%	28%	0%	x
Cc1ccc2cc(CN(CC3CCCO3)S(=O)(=O)c3cccc4nsnc34)c(=O)[nH]c2c1 (centres undefined)	-4	-6	-1%	9.3µM*	-1%	-3%
O=C(Nc1ccc2oc(-c3cccnc3)nc2c1)c1cc2ccccc2o1	-6	11	152%	-3%	-6%	-23%
COc1cc(C=NCC2OCCc3ccccc32)cc(OC)c1 (centres undefined)	-2	-11	9.3µM*	8%	5%	-35%
COc1ccc(-n2nnnc2CNC(=O)C2CC(=O)N(c3ccc(Cl)cc3)C2)cc1 (centres undefined)	x	x	13%	0%	x	x
O=C(C[n+]1ccccc1)N/N=C/c1ccc(Cl)cc1	x	x	7.4µM*	u	x	x
COc1ccccc1OCCC(=O)OCC(=O)Nc1ccc(Br)cc1F	-2	17	25%	14%	0%	x
Clc1cccc(N/N=C(\Cc2nc3ccccc3[nH]2)c2ccccc2)c1	21*	54*	4.1µM*	12µM*	-10%	9%
Cc1ccc2cn[nH]c2c1NC(N)=S	31	48*	u	-6%	0%	x
O=C(NNC1=NCCCCC1)Nc1ccc(Cl)cc1	23*	23	43%	28%	4%	-1%
Cc1cccc(OCCC(=O)OCC(=O)Nc2c(C)nn(-c3ccccc3)c2C)c1	x	x	9%	-1%	x	x
N#Cc1ccc(-c2cn(-c3ccccc3)c3[n+]2CCCS3)cc1	-1	3	u	u	1%	8%
CN(C)S(=O)(=O)c1ccc(C(=O)NCCc2ccco2)cc1	25*	63*	74%	73%	7%	4%
Cn1nc(C(=O)NCCc2ccc3c(c2)OCCO3)c2ccccc2c1=O	x	x	-6%	u	x	x
Cc1cccc2c3c(ccc12)C1=C(C(=O)C3=O)[C@@H](C)CO1	29	19	x	x	7.1µM*	x
CCOc1ccccc1NC(=O)C(=O)N/N=C/c1cc(Br)ccc1O	-6	8	-26%	2.3µM*	6%	x
Cc1nnc(C)n1/N=C/c1cc2ccccc2nc1Cl	3	15	u	u	6%	x
Cc1occc1C(=O)Nc1sccc1C(N)=O	38*	35	-20%	42%	x	-100%
O=C(Cc1csc(-c2ccc(F)cc2)n1)Nc1cccc(S(=O)(=O)NC2=NCCC2)c1	x	x	6.6µM*	-29%	x	x
COc1ccc(CNC(=O)COC(=O)c2cccs2)cc1	27*	47*	1%	40%	4%	-21%
COCCCN(C(=O)C1CCC1)c1c(N)n(Cc2ccccc2)c(=O)[nH]c1=O	x	x	-18%	3%	x	x
CCCCn1c(-c2cccnc2)n[nH]c1=S	-4	-4	2.6µM*	-1%	u	4%
COc1ccc2c(c1)O[C@@H](c1ccc3c(c1)OCO3)[C@H](OC(=O)NS(=O)(=O)c1ccc(F)cc1)C2=O	x	x	x	x	-1%	x
CCCCN(CCCC)CCNC(=O)c1cn(CC)c2ccc(S(=O)(=O)N3CCCC3)cc2c1=O	-11	-9	1%	-21%	x	-4%
N/C(=N\OC(=O)c1ccc2ccccc2c1)c1ccc(Br)cc1	6	19	293%	13µM*	1%	3%
Clc1ccccc1-c1nc2nc3ccccc3nc2n1-c1ccc2c(c1)OCO2	-2	-14	10µM*	u	-2%	-47%
